This passage reports cell count results from PubChem BioAssay.

Where “and” joins values, the source holds several entries; their conditions need not be identical. Equal values may be shown once.

The nature of this test: viability loss with induced miR-34 in A549 – imaging, A549 dox-inducible miR-34, nuclei and caspase counts, primary screen (AID 1347080). Further: test concentration not given here. The note with it: A549 miR-34 inducible, Hoechst nuclei count, 48 h; measured here: total cells with miR-34 induction; stronger effect = lower value.
`Fc1ccc(C(OCCN2CCN(C/C=C/c3ccccc3)CC2)c2ccc(F)cc2)cc1`: the cell count was 2280. `O=C1Nc2cc(Cl)c(Cl)cc2N2CCNCC12` (stereo not given) had a cell count of 8510.

`O=C1/C(=C/c2ccccc2)C[C@@]2(O)C3Cc4ccc(O)c5c4[C@@]2(CCN3CC2CC2)[C@H]1O5` registered a cell count of 919. The result for `CC(C)(C)NCC(O)COc1cccc2[nH]c(C#N)cc12` (stereo not given) reads 9030; that for `Cc1o[nH]c(=O)c1C[C@H](N)C(=O)O`, 9160; that for `C[C@H](N)Cc1cnc[nH]1`, 9180. The result for `c1ccc(CC(c2ccccc2)N2CCCCC2)cc1` (stereo not given) reads 9440; that for `CCCOc1ccc2[nH]cc(C3=CCNCC3)c2n1`, 9040; that for `CCCCCOc1c(OC)ccc2cc(C(=O)NCc3ccc4c(c3)OCO4)c(=O)[nH]c12`, 5450. The result for `CCN(CC)CCO[C@H]1CC[C@@]2(C)C(=CC[C@@H]3[C@@H]2CC[C@]2(C)C(=O)CC[C@@H]32)C1` reads 5320 and 6330; that for `CC(C)CC(N)C1(c2ccc(Cl)cc2)CCC1` (stereo not given), 7820. Turning to `O=C1CSC(c2ccccc2Cl)c2cc(Cl)ccc2N1` (stereo not given), the cell count is 2450 and 7360. In turn, `CC(=O)N1CC[N+](C)(C)CC1` displayed a cell count of 9100. For `O=C(O)CCC(CP(=O)(O)O)C(=O)O` (stereo not given) the value was 9040; for `COc1cc2c(cc1O)C(CCc1ccc(Cl)cc1)N(C)CC2` (stereo not given), 7110; for `N[C@]1(C(=O)O)CC[C@@H](C(=O)O)C1` (racemic), 7990. In turn, `c1ccc(C2CNCc3ccccc32)cc1` (stereo not given) came in with a cell count of 8070.

Consider `COC1CCC2NC(C(=O)c3ccccc3)CC2C1` (stereo not given), for which the cell count turned out to be 1500. `O=C(O)/C=C/CO`: the cell count was determined as 9440. On to `CCOC(=O)c1ncn2c1CN(C)C(=O)c1cc(N=[N+]=[N-])ccc1-2`, for which the cell count amounted to 7930. Turning to `C(=C\c1ccccc1)/CN1CCN(CCOC(c2ccccc2)c2ccccc2)CC1`, the cell count turned out to be 5420. Turning to `C=C(C)[C@@H]1CCC(C)=C[C@H]1c1c(OC)cc(C)cc1OC`, the cell count was 5230 and 8980.

`C[C@H](N)Cn1ccc2cc(F)c(Cl)cc21` gave a cell count of 7990. On to `CCOC(=O)c1ncc2[nH]c3ccc(OCc4ccccc4)cc3c2c1COC`, for which the cell count turned out to be 2080. The compound `Cc1[nH]c2ccc(Cl)cc2c1C1=CCNCC1` registered a cell count of 7850.

On to `CCC(Oc1ccc(Cl)cc1)C(=O)OC1CC2CCC(C1)N2C` (stereo not given), for which the cell count was 8430. The compound `NCC(CS(=O)(=O)O)c1ccc(Cl)cc1` (stereo not given) returned a cell count of 9200. For `CN1[C@@H]2CC[C@H]1CC(OC(=O)N1Cc3ccccc3NC1=O)C2` (stereo not given in full) the value was 8310.

Compound `Cc1[nH]cnc1CCN` displayed a cell count of 10000. With `Cc1cc(C)cc(C(=O)OC2CC3CCC(C2)N3C)c1` (stereo not given), the cell count turned out to be 8100. In turn, `CCN1C[C@]2(COC(=O)c3ccccc3N3C(=O)C[C@H](C)C3=O)CC[C@H](OC)[C@]34C2[C@H](OC)[C@](O)([C@H]13)[C@@]1(O)C[C@H](OC)[C@H]2C[C@@H]4[C@@H]1[C@H]2OC` returned a cell count of 8220. For `CC[N+](CC)(CCCNC1=CC(=O)C(NCCC[N+](CC)(CC)Cc2ccccc2)=CC1=O)Cc1ccccc1` the value was 8950. For `CCOc1cncc(/C=C/CCNC)c1` the value was 8770; for `Clc1ccc(C2=CCCC3CCC2N3)cn1` (stereo not given), 9190; for `CN1CC[C@@H]2CN3CCc4cccc(c43)[C@@H]2C1`, 8120. The compound `Cn1c2c(c3ccccc31)CCNCC2` registered a cell count of 8130. Compound `CCCCCCC[n+]1ccc(-c2cc[n+](CCCCCCC)cc2)cc1` yielded a cell count of 1940. `C[C@H](Cc1ccc(OCC(=O)O)cc1)NC[C@H](O)c1cccc(Cl)c1` registered a cell count of 7990. `CN1Cc2ccccc2[C@@H]2c3cccc4[nH]cc(c34)C[C@H]21`: the cell count amounted to 4560. For `CC1=C(O)C(=O)[C@@H]2O[C@@H]2C1=O` the value was 7990.
